Data taken from PMC4336329 (PLoS ONE, 2015).
Screen size: about 310,000 compounds; about 14,000 (4.5%) showed an effect of 50% or more. Effects have a minus sign here. The entries come from a sample that favours strong results as a whole.

Biological target: human ether-à-go-go-related gene (hERG) potassium channel (human, UniProt Q12809)
Assay: primary screen, population patch clamp on CHO cells stably expressing hERG; higher = less effect of the substance
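Note: peak tail current of the secondary pulse compared with the same well before compound.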

human ether-à-go-go-related gene (hERG) potassium channel, sequence (Q12809 whole entry, looked up): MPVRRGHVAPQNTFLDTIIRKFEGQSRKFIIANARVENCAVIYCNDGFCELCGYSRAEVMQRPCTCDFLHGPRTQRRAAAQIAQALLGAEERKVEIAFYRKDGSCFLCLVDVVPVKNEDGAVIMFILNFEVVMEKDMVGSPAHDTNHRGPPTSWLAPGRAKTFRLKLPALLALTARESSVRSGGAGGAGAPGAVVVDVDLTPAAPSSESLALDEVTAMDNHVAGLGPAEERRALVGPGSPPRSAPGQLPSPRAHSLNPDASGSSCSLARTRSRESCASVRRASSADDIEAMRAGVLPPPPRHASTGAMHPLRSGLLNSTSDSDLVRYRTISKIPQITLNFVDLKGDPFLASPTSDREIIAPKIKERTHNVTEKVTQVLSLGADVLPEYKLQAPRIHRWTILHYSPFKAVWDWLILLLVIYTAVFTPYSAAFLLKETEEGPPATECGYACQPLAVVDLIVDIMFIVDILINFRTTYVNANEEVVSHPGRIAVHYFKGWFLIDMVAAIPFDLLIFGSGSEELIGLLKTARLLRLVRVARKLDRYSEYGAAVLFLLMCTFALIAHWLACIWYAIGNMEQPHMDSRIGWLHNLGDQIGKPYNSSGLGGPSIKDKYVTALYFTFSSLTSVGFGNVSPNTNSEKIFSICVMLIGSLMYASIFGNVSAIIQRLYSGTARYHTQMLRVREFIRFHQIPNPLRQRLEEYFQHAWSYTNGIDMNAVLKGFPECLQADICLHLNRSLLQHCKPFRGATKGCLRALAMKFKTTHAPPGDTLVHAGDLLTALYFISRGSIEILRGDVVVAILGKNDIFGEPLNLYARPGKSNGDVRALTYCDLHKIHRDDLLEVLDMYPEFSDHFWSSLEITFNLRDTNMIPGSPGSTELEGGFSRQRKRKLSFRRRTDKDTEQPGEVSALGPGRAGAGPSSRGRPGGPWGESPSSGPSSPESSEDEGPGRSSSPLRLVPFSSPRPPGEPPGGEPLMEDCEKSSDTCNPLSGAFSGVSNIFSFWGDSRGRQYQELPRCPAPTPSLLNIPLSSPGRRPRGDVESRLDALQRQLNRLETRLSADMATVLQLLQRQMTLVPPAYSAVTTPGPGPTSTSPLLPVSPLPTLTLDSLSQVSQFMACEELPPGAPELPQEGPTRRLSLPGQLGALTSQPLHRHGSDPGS

In order of falling “hERG current change (%, negative = inhibition) at 10uM” value:
1. Fc1ccccc1NC(=S)Nc1cccc2cnccc12  46.8%
2. Cc1ccc(-c2nnc(-c3cc(C)on3)o2)cc1  19.6%
3. COc1cccc(CNCc2cccnc2)c1OCc1ccccc1.Cl  19.3%
4. COC(=O)C1=CO[C@@H](C)[C@H]2CN3CC[C@]4(C(=O)Nc5ccccc54)[C@@H]3C[C@H]12  15.5%
5. CCC(CC)c1nnc(NC(=O)c2cccnc2SC)s1  15.4%
6. CCOC(=O)c1cc(C(C)=O)c(=O)[nH]c1C  12%
7. CCc1ccc(/C=C2\Oc3cc(OS(C)(=O)=O)ccc3C2=O)cc1  11.8%
8. COc1cc(NC(=O)CS(=O)(=O)c2ccccc2)cc(OC)c1OC  11.3%
9. Cc1cc(C)n(C(=O)COc2c(C)cccc2C)n1  11%
10. CCOC(=O)CC(=O)CSc1nc(-c2ccccc2)cc(-c2ccccc2)c1C#N  10.1%
11. Cc1cccc(OCCCCc2c(C)n[nH]c2C)c1C  9.64%
12. COc1ccccc1C(O)(C(=O)NN(C)c1ccccc1)c1ccccc1OC  9.03%
13. Cc1cccc(NC(=O)Nc2cccc(Oc3c(F)c(F)c(F)c(F)c3F)c2)c1  8.83%
14. COc1cc(C(=O)N2CCN(C3CCC(C)CC3)CC2)cc(OC)c1OC.O=C(O)C(=O)O (centres unmarked)  8.29%
15. CN(C)c1ccc(NC(=O)CSc2nnc(-c3ccco3)c(-c3ccco3)n2)cc1  6.58%
16. CC(=O)c1cccc(NC(=O)COC(=O)c2ccccn2)c1  5.33%
17. Cc1ccc(/C=N/NC(=O)c2cc3c(ccc4ccccc43)o2)cc1[N+](=O)[O-]  3.49%
18. CN1CCN(CCNC(=O)Nc2ccccc2C(F)(F)F)CC1  3.26%
19. COC(=O)c1cc2c(C)nn(-c3ccccc3)c2s1  2.91%
20. Cc1cccc(CSc2nnc(-c3ccccn3)n2N)c1  2.88%
21. Cn1c(=O)c(=O)n(C)c2cc(N3CCOCC3)c(NS(=O)(=O)c3ccc([N+](=O)[O-])cc3)cc21  2.58%
22. O=S(=O)(NC1=NCCC1)c1cccc(NS(=O)(=O)c2ccc(OC(F)(F)F)cc2)c1  1.71%
23. COc1ccc(OC)c(S(=O)(=O)Nc2ccc3c(c2)n(C)c(=O)n3C)c1  1.61%
24. O=C(c1ccccc1Oc1ccc(C(F)(F)F)cc1[N+](=O)[O-])N1CCOCC1  1.22%
25. CNCc1ccc(OCc2ccccc2)c(OC)c1  0.71%
26. CCOC(=O)C1CCN(c2cc3c(cc2NC(=O)c2cc(OC)ccc2Br)n(C)c(=O)n3C)CC1  0.12%
27. COc1cccc(CNCCO)c1OCc1ccccc1.Cl  -1.31%
28. COc1ccc(OC)c(NS(=O)(=O)c2cc(OC)ccc2OC)c1  -2.14%
29. COc1cc(N(C)C)c([N+](=O)[O-])cc1C(=O)NC(C)CNc1ccc([N+](=O)[O-])cc1Cl (centres unmarked)  -2.36%
30. CN(Cc1ccccn1)Cc1nc(COc2ccccc2)no1  -2.85%
31. CCNCc1ccccc1OCc1ccccc1.Cl  -3.77%
32. O=C(CNC(=O)c1ccc([N+](=O)[O-])cc1)c1ccccc1  -6.36%
33. CCOc1ccc(NC(=S)N2CCC(c3ccc(C)cc3)C2)cc1 (centres unmarked)  -6.63%
34. C/C=C/c1ccc(OCCCCN2C(=O)NC(C)(C)C2=O)c(OC)c1  -7.09%
35. Cc1cn2nc(N)c3ccccc3c2n1  -9.19%
36. Cc1ccc(S(=O)(=O)Nc2cc3c(cc2N2CCOCC2)n(C)c(=O)c(=O)n3C)cc1  -9.6%
37. Cc1ccc(C(=O)N2CCCC(CCC(=O)N3CCN(c4ccccn4)CC3)C2)cc1 (centres unmarked)  -9.9%
38. O=C(c1nc2ccc(Cl)cn2c1CN1CCCC1)N1CCc2ccccc2C1  -10.6%
39. COC(=O)CN1C(=O)C(O)(CC(=O)c2cccc(Br)c2)c2ccccc21 (centres unmarked)  -11.7%
40. COc1cc(CNC(=O)C2CC2)ccc1OCc1ccccc1  -11.8%
41. CCN(CC)Cc1c(C(=O)N2CCc3ccccc3C2)nc2ccc(Cl)cn12  -13.1%
42. Fc1cccc(Cl)c1CSc1ccc2nnc(-c3ccccn3)n2n1  -13.5%
43. Cn1c(=O)c(=O)n(C)c2cc(N3CCCC3)c(NS(=O)(=O)c3ccc(F)cc3)cc21  -16.2%
44. CCc1cc(C(=O)N2CCCC(CCC(=O)N3CCN(c4ccccn4)CC3)C2)no1 (centres unmarked)  -17.4%
45. CN(Cc1cccnc1)Cc1c(C(=O)N2CCc3ccccc3C2)nc2ccc(Cl)cn12  -20.1%
46. O=C(CCC1CCCN(c2ncccn2)C1)N1CCN(c2ccccn2)CC1 (centres unmarked)  -23%
47. CN(Cc1cnccn1)Cc1c(C(=O)N2CCc3ccccc3C2)nc2ccc(Cl)cn12  -23.4%
48. COCCNc1c([N+](=O)[O-])c(=O)n(-c2ccccc2)c2ccccc12  -25.2%
49. Cn1c(=O)c(=O)n(C)c2cc(N3CCOCC3)c(NS(=O)(=O)c3ccc(Br)cc3)cc21  -27%
50. CSc1cccc(NC(=S)N(CCCN2CCCC2)Cc2cccn2Cc2ccc(Cl)cc2)c1  -28.1%
51. Cc1cnc(CN(C)Cc2c(C(=O)N3CCCCCCC3)nc3ccc(Cl)cn23)[nH]1  -29%
52. O=C(CN1C(=O)c2ccccc2S1(=O)=O)NCCSCc1c(F)cccc1Cl  -29.7%
53. CCN(C)Cc1c(C(=O)N2CCc3ccccc3C2)nc2ccc(Cl)cn12  -31.1%
54. CC1CCN(Cc2c(C(=O)N3CCc4ccccc4C3)nc3ccc(Cl)cn23)CC1  -31.7%
55. CCc1ccc(S(=O)(=O)Nc2cc3c(cc2N2CCOCC2)n(C)c(=O)c(=O)n3C)cc1  -32.1%
56. CC(=O)c1ccc(NC(=O)CSc2nnc(-c3ccco3)c(-c3ccco3)n2)cc1  -33%
57. Cc1ccc(C(=O)N2CCCC(CCC(=O)N3CCN(c4ccccn4)CC3)C2)cc1C (centres unmarked)  -34.9%
58. CC1(C)C2CCC1(C)C(OC(=O)C[n+]1ccccc1N)C2.[Br-] (centres unmarked)  -35.3%
59. c1ccc(COc2ccccc2CNC2CCCC2)cc1  -39.7%
60. O=C(CSc1ccc2nnc(-c3ccccn3)n2n1)Nc1cccc(F)c1  -40.6%
61. Cn1c(=O)c(=O)n(C)c2cc(N3CCCC3)c(NS(=O)(=O)c3ccc(Cl)cc3)cc21  -44.3%
62. CN(Cc1c(C(=O)N2CCc3ccccc3C2)nc2ccc(Cl)cn12)C(C1CC1)C1CC1  -45.9%
63. COc1cccc(NC(=O)CSc2ccc3nnc(-c4ccccn4)n3n2)c1  -47.3%
64. Cc1cccc(C)c1NC(=S)N(CCCN1CCN(C)CC1)Cc1cccs1  -47.8%
65. COc1cccc(CNC23CC4CC(CC(C4)C2)C3)c1OCc1ccccc1.Cl  -50%
66. CCCCN(C)Cc1c(C(=O)N2CCc3ccccc3C2)nc2ccc(Cl)cn12  -50.1%
67. Cn1c(=O)c(=O)n(C)c2cc(N3CCCCC3)c(NS(=O)(=O)c3ccc([N+](=O)[O-])cc3)cc21  -50.6%
68. COc1ccc(OC)c(S(=O)(=O)Nc2cc3c(cc2N2CCCC2)n(C)c(=O)c(=O)n3C)c1  -50.7%
69. CN1CCN(Cc2c(C(=O)N3CCc4ccccc4C3)nc3ccc(Cl)cn23)CC1  -51.8%
70. CC(C)CN(C)Cc1c(C(=O)N2CCc3ccccc3C2)nc2ccc(Cl)cn12  -53.2%
71. CCc1ccc(CN2CCCC(CCC(=O)N3CCN(c4ccccn4)CC3)C2)o1 (centres unmarked)  -58.7%
72. Cc1cnc(CN(C)Cc2c(C(=O)N3CCc4ccccc4C3)nc3ccc(Cl)cn23)[nH]1  -62.6%
73. CSc1cccc(NC(=S)N(CCCN2CCCC2)Cc2cccs2)c1  -63.7%
74. COc1cc(CNC23CC4CC(CC(C4)C2)C3)ccc1OCc1ccccc1.Cl  -64%
75. Cc1ccc(NC(=O)CSc2nnc(-c3ccco3)c(-c3ccco3)n2)cc1  -64.9%
76. Cn1c(=O)c(=O)n(C)c2cc(N3CCCCC3)c(NS(=O)(=O)c3ccc(Br)cc3)cc21  -65.1%
77. CSc1cccc(NC(=S)N(CCCN2CCC(C)CC2)Cc2cccs2)c1  -72.9%
78. Cc1cccc(C(=O)N2CCCC(CCC(=O)N3CCN(c4ccccn4)CC3)C2)c1 (centres unmarked)  -74.5%
79. CSc1cccc(NC(=S)N(CCCN2CCCC(C)C2)Cc2cccs2)c1 (centres unmarked)  -75.6%
80. Cc1cccc(CSc2ccc3nnc(-c4ccccn4)n3n2)c1  -75.7%
81. Fc1cccc(CSc2ccc3nnc(-c4ccccn4)n3n2)c1  -77.9%
82. Cl.c1ccc(COc2ccccc2CNC23CC4CC(CC(C4)C2)C3)cc1  -83.6%
83. CCc1ccc(S(=O)(=O)Nc2cc3c(cc2N2CCCCC2)n(C)c(=O)c(=O)n3C)cc1  -85.6%
